Test in all cases: DAPPL (digital affinity profiling via proximity ligation, sequencing); 10 mM Tris-HCl pH 7.5, 50 mM NaCl, 1 mM DTT, 4% glycerol, room temperature, 30 min; GST-TFs on glutathione beads, 16-mer random dsDNA library, 0.1% formaldehyde crosslink after washing; high values mean tight binding
Holding throughout (details): protein: recombinant; tags: N-terminal GST; dsDNA, one strand shown

The target in one experiment is T1, FLI1 (Homo sapiens, UniProt Q01543 1-452).
T1 sequence: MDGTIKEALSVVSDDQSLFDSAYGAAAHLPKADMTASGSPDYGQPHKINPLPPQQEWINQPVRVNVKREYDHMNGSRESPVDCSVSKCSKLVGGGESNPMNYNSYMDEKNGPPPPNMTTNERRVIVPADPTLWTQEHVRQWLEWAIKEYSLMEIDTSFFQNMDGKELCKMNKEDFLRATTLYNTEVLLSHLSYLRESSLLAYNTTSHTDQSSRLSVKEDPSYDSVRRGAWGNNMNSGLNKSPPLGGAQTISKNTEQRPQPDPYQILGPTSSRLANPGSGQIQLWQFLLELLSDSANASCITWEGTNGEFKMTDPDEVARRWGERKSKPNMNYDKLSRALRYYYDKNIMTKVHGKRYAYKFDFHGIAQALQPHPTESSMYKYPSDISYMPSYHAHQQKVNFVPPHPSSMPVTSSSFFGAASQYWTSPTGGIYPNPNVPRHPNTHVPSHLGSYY
In a few lines: (§1)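 Each value of binding signal is a hexamer's read frequency for a factor divided by the same hexamer's frequency in the tag-only sample. Barcoded, bead-captured GST fusions of human transcription factors made in yeast were pooled with that sample and incubated with 200 nmole of a random double-stranded 16-mer DNA library in Tris/NaCl/DTT/glycerol buffer at room temperature for 30 min. Washing, 0.1% formaldehyde crosslinking, proximity ligation, PCR and Illumina NextSeq500 sequencing followed.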

In the next experiment the target is T2, ELK1 (Homo sapiens, UniProt P19419 1-428).
T2 sequence: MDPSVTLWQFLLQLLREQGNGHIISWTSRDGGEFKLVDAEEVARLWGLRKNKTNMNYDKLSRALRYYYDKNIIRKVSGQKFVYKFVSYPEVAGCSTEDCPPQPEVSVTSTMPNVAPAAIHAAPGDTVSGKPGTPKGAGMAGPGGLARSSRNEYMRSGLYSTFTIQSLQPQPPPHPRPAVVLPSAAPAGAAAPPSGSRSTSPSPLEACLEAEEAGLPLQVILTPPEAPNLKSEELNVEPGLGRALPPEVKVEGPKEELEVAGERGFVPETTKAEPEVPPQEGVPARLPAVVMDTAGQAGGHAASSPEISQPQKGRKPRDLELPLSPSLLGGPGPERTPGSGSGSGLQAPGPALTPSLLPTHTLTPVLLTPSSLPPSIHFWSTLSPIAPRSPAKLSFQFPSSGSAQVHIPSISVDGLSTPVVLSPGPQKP
In a few lines:
as §1

A further experiment has as its target T3, GABPA (Homo sapiens, UniProt Q06546 1-454).
T3 sequence: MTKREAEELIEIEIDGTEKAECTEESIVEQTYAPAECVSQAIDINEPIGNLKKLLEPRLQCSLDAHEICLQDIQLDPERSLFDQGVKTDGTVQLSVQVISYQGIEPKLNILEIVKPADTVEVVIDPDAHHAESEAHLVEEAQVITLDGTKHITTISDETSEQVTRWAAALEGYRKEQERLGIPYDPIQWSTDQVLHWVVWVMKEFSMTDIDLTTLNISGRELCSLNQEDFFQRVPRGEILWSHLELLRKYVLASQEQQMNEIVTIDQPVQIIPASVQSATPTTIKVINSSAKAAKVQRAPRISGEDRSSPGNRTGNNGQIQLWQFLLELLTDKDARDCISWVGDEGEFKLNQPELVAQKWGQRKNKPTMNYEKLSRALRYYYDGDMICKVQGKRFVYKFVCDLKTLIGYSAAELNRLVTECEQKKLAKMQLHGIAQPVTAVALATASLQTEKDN
A digest of the protocol:
as §1

For the next experiment, the target named is T4, ERG (Homo sapiens, UniProt P11308 1-479).
T4 sequence: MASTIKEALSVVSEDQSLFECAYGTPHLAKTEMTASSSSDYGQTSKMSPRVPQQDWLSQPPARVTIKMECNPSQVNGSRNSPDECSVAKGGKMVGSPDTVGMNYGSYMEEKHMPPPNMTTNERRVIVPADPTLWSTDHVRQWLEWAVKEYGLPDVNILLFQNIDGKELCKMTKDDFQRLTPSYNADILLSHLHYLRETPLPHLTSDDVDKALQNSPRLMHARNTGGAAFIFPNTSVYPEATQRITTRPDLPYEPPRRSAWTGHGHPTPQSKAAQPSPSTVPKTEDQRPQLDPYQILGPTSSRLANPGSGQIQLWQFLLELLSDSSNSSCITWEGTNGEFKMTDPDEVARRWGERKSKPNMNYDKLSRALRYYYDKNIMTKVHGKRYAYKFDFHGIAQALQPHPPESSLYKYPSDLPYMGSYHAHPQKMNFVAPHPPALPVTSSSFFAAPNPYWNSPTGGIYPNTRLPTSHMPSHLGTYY
A digest of the protocol:
as §1

For the next experiment, the target named is ELF1 (Homo sapiens, UniProt P32519 1-619). A digest of the protocol:
as §1

Another experiment deals with T5, EHF (Homo sapiens, UniProt Q9NZC4 1-300).
T5 sequence: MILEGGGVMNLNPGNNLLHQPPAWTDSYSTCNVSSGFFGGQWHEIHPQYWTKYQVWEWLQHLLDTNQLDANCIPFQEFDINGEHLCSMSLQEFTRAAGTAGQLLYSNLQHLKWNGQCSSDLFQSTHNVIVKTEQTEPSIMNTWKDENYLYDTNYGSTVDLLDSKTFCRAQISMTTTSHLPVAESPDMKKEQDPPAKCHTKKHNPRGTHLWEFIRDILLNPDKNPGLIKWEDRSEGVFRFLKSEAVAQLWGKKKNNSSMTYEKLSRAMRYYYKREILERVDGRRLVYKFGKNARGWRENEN
A digest of the protocol: as §1

A further experiment deals with SPI1 (Homo sapiens, UniProt P17947 1-270). In a few lines:
as §1

Another experiment concerns the target SPIB (Homo sapiens, UniProt Q01892 1-262). A digest of the protocol:
as §1

For a further experiment, the target named is T6, ELK3 (Homo sapiens, UniProt P41970 1-407).
T6 sequence: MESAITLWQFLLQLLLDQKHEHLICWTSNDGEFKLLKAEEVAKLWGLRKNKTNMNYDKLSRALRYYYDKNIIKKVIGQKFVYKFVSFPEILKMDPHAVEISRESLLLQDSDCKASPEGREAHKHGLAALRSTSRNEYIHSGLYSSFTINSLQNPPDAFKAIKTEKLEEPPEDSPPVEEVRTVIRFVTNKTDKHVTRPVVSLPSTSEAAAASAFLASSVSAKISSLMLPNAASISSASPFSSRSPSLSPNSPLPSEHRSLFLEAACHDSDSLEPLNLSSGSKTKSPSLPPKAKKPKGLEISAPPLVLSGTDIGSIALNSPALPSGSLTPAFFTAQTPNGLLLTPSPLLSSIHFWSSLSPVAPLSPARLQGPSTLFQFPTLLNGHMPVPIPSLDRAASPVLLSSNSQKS
In a few lines:
as §1

The target in another experiment is T7, FEV (Homo sapiens, UniProt Q99581 1-238).
T7 sequence: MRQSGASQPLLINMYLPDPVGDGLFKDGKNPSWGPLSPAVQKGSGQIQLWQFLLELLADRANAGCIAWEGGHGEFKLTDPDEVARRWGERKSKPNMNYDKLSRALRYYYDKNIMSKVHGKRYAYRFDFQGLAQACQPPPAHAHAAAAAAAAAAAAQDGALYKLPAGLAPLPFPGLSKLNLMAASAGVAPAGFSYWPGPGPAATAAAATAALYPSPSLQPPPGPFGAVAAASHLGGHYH
In a few lines: as §1

The next experiment concerns the target ETV5 (Homo sapiens, UniProt P41161 1-510). A digest of the protocol:
as §1

The next experiment deals with T8, SPIC (Homo sapiens, UniProt Q8N5J4 1-248).
T8 sequence: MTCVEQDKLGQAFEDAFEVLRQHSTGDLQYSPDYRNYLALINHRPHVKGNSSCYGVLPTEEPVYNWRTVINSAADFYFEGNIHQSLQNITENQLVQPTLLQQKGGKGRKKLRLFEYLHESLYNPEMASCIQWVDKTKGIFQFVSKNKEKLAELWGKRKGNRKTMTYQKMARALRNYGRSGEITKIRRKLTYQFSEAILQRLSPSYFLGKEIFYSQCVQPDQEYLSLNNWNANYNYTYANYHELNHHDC
A digest of the protocol: as §1

Another experiment deals with ELF4 (Homo sapiens, UniProt Q99607 1-663). In a few lines:
as §1

The target of another experiment is T9, ELK4 (Homo sapiens, UniProt P28324-2 1-405).
T9 sequence: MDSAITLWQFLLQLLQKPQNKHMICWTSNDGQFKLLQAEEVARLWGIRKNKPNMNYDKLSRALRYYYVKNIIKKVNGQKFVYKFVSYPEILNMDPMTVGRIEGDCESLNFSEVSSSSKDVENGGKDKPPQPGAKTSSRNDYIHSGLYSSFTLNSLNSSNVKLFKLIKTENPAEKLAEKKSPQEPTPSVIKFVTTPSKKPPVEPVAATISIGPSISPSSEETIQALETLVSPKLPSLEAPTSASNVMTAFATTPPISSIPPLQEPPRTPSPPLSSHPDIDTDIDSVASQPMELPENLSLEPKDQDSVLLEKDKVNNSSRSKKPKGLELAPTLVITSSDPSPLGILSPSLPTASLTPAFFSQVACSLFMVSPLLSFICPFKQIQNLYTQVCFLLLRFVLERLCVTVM
In a few lines: as §1

Another experiment has as its target T10, ETV2 (Homo sapiens, UniProt O00321 1-342).
T10 sequence: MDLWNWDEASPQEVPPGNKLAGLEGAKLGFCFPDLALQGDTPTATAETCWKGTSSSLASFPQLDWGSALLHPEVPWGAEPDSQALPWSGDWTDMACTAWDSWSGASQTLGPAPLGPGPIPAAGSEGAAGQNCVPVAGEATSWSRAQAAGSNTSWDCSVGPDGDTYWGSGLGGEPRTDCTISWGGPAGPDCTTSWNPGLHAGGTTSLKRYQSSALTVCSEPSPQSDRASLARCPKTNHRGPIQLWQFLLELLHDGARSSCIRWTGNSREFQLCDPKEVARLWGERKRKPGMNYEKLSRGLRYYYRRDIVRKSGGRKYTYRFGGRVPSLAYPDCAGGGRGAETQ
A digest of the protocol: as §1

The target of another experiment is T11, ELF3 (Homo sapiens, UniProt P78545 1-371).
T11 sequence: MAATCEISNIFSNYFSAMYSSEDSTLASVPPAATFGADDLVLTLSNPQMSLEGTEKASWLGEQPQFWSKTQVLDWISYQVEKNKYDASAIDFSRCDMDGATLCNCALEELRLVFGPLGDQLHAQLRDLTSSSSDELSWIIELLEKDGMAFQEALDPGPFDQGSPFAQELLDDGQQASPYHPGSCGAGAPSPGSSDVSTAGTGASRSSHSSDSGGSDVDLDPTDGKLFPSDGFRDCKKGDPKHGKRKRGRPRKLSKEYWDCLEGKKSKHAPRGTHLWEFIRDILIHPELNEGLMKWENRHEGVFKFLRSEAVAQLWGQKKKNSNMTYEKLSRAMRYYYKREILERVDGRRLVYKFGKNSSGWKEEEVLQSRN
In a few lines:
as §1

Another experiment addresses CRX (Homo sapiens, UniProt O43186 1-299). A digest of the protocol: as §1
For the next experiment, the target named is ETV1 (Homo sapiens, UniProt P50549 1-477). A digest of the protocol: as §1
ETV1, sequence (P50549 whole entry): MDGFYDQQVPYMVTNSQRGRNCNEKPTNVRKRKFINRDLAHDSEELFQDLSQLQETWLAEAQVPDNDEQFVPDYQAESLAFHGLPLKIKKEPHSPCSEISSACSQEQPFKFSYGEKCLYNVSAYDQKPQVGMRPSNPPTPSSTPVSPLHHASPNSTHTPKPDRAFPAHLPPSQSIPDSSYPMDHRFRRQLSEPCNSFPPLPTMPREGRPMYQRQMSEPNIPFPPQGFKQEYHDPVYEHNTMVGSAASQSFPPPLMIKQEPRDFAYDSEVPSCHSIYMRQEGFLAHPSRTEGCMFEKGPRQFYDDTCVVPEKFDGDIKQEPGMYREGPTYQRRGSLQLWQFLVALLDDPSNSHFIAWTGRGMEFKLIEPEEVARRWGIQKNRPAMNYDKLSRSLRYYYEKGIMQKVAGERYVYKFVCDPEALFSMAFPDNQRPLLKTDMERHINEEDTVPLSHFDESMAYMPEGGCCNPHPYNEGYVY

ELF4, sequence (Q99607 whole entry): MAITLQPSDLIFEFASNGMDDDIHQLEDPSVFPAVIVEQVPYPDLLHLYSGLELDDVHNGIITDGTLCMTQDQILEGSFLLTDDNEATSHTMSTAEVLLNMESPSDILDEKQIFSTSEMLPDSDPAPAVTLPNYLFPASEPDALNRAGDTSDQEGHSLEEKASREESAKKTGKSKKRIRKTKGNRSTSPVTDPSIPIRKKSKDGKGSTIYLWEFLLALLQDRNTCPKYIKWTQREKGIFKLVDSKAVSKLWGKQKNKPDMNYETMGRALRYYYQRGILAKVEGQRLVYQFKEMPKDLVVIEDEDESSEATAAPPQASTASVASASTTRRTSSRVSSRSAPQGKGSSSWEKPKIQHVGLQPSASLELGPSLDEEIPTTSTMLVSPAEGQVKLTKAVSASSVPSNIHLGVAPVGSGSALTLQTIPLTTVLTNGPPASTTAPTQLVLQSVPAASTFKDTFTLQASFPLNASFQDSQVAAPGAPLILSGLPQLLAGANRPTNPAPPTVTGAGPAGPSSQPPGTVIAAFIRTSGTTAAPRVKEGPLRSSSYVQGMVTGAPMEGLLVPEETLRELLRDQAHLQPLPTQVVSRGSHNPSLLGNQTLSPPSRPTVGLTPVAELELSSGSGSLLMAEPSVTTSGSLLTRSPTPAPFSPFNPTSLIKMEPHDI
ETV5, sequence (P41161 whole entry): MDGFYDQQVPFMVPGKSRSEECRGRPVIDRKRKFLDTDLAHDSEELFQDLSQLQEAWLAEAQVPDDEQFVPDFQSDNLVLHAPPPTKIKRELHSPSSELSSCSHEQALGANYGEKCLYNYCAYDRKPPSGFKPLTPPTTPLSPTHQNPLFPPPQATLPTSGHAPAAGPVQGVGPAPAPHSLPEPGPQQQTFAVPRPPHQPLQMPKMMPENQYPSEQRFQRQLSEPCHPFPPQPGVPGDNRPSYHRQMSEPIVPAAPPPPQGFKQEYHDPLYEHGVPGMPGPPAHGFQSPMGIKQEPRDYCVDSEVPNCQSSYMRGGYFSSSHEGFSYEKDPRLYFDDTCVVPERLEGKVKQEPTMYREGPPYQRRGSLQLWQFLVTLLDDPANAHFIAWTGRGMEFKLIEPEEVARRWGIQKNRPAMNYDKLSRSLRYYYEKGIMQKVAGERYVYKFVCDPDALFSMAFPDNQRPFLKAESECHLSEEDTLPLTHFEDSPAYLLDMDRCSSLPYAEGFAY
SPIB, sequence (Q01892 whole entry): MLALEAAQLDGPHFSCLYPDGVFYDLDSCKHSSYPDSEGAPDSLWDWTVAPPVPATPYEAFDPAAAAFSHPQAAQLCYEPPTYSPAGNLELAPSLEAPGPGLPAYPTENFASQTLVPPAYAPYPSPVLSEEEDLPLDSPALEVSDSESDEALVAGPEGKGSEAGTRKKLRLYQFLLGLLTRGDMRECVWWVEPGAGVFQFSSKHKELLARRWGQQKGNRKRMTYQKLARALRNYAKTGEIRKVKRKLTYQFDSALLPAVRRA
CRX, sequence (O43186 whole entry): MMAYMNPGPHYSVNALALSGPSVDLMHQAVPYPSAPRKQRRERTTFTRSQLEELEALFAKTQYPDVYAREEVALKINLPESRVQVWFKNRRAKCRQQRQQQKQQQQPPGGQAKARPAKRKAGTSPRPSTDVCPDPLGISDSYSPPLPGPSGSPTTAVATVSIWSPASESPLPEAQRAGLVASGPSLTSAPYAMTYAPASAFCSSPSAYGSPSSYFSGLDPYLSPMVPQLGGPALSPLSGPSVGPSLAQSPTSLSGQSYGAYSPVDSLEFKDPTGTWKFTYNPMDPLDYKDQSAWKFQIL
ELF1, sequence (P32519 whole entry): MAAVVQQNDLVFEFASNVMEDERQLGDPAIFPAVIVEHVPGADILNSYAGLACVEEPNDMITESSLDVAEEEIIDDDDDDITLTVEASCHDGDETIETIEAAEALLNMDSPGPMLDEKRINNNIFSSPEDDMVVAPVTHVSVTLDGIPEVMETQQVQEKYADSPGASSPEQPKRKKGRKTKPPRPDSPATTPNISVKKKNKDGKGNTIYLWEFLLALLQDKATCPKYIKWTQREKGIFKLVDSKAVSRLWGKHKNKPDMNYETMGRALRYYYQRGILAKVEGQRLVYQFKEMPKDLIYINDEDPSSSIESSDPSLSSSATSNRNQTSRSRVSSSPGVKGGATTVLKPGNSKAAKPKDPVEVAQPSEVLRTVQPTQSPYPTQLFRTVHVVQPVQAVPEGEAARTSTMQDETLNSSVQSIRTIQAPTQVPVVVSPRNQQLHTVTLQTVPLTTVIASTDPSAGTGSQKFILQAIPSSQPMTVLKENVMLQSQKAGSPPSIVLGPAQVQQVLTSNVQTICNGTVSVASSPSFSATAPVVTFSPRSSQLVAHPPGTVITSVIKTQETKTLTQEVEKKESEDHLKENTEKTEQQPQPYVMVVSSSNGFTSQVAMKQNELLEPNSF

For the sequence ATCACA, the binding signal with FLI1 is 1.06 fold enrichment (6-mer frequency, TF over GST control); with ELK1 it was 1.09 fold enrichment (6-mer frequency, TF over GST control); with GABPA, 1.11 fold enrichment (6-mer frequency, TF over GST control); in the experiment with ERG, 1.02 fold enrichment (6-mer frequency, TF over GST control); with ELF1, 1.13 fold enrichment (6-mer frequency, TF over GST control); in the experiment with EHF, 1.04 fold enrichment (6-mer frequency, TF over GST control). The binding signal in the experiment with SPI1 is 1.06 fold enrichment (6-mer frequency, TF over GST control); with SPIB, 1.02 fold enrichment (6-mer frequency, TF over GST control); with ELK3, 1.13 fold enrichment (6-mer frequency, TF over GST control); with FEV, 1.11 fold enrichment (6-mer frequency, TF over GST control); with ETV5, 1.13 fold enrichment (6-mer frequency, TF over GST control); with SPIC, 1.09 fold enrichment (6-mer frequency, TF over GST control). The binding signal with ELF4 is 1.1 fold enrichment (6-mer frequency, TF over GST control); in the experiment with ELK4, 1.02 fold enrichment (6-mer frequency, TF over GST control); with ETV2, 1.25 fold enrichment (6-mer frequency, TF over GST control); with ELF3, 1.15 fold enrichment (6-mer frequency, TF over GST control); in the experiment with CRX, 1.16 fold enrichment (6-mer frequency, TF over GST control); in the experiment with ETV1, 1.04 fold enrichment (6-mer frequency, TF over GST control).
On to TAGCGG, for which the binding signal in the experiment with FLI1 was 1.14 fold enrichment (6-mer frequency, TF over GST control); with ELK1 it was 1.1 fold enrichment (6-mer frequency, TF over GST control); with GABPA it was 1.06 fold enrichment (6-mer frequency, TF over GST control); with ERG, 1.16 fold enrichment (6-mer frequency, TF over GST control); with EHF, 1.24 fold enrichment (6-mer frequency, TF over GST control); with SPI1 it was 1.23 fold enrichment (6-mer frequency, TF over GST control). The binding signal with SPIB was 1.17 fold enrichment (6-mer frequency, TF over GST control); with ELK3, 1.08 fold enrichment (6-mer frequency, TF over GST control); in the experiment with FEV, 1.12 fold enrichment (6-mer frequency, TF over GST control); with ETV5 it was 1.13 fold enrichment (6-mer frequency, TF over GST control); with SPIC, 1.04 fold enrichment (6-mer frequency, TF over GST control); with ELF4, 1 fold enrichment (6-mer frequency, TF over GST control). For the same sequence, the binding signal is 1.06 fold enrichment (6-mer frequency, TF over GST control) in the experiment with ELK4; 1.19 fold enrichment (6-mer frequency, TF over GST control) with ETV2; 1.02 fold enrichment (6-mer frequency, TF over GST control) with ELF3; 1.26 fold enrichment (6-mer frequency, TF over GST control) in the experiment with CRX; 1.05 fold enrichment (6-mer frequency, TF over GST control) with ETV1.

These data come from PMC7862700, “An all-to-all approach to the identification of sequence-specific readers for epigenetic DNA modifications on cytosine”.
